According to PubChem BioAssay AID916 (National Center for Advancing Translational Sciences (NCATS), 2007):
Records with an inconclusive call do not appear. A number with no mark means an inactive call. Active and inactive are the calls of the source. The call rests on the fitted dose curve; in most records, active means well fitted activation curve with a large enough effect in the signal ratio, with a control signal flat (not every such curve was filed as active); inconclusive means small, poorly fitted or top-dose-only effect, or a change in a side signal; inactive means flat fitted curve, though single readings scatter; the % refers to the signal ratio.

test: Confirmation Concentration-Response Assay for Cell signaling CRE-BLA (Fsk stim); settings: CHO CRE-bla reporter (cAMP response element driving beta-lactamase), NKH477 EC10 stim, FRET ratio; series mostly up to 38.3 µM; activation: at the top concentration
Text: NIH Molecular Libraries Screening Centers Network [MLSCN] NIH Chemical Genomics Center [NCGC] MLSCN Grant: 1X01MH079867-01 Assay Provider: Marshall W. Nirenberg, U.S. National Heart, Lung and Blood Institute CRE beta-lactamase Assay Overview Memories persist for different lengths of time, from seconds or minutes to a lifetime. There are two kinds of memory: short-term memory (STM) and long-term memory (LTM). STM lasts for minutes to hours, which maybe mediated by modifications of molecules involved in synaptic functions. LTM lasts for days or longer, and may be due to the formation of new synapses or restructuring of existing synapses. LTM, but not STM, requires gene transcription and synthesis of proteins. CREB (cyclic-AMP Responsive Element Binding Protein) is one of the candidates plays an important role for enhancement of some types of LTM. CREB, a family of transcription factors, regulates the transcription of genes containing cAMP Responsive Elements (CRE). CRE is a nucleotide sequence often found in the promoter regions of genes that are binding sites for CREB. Using a beta-lactamase reporter-gene under control of cAMP responsive element, a cell-based assay [CellSensor(TM) CRE-bla CHO developed by Invitrogen Corp.] was used to measure forskolin-induced signaling. The selected compounds were measured for their ability to modulate positively the action of EC10 NKH 477, a water soluble forskolin, on reporter gene activity. Compounds were screened in a titration series in 1536-well format. Positive modulators were identified based on the AC50 values derived from the screening data.
NCGC Assay Protocol Summary 2000 cells/5uL in Opti-MEM medium containing 0.5% dialyzed FBS, 0.1 mM NEAA, 1 mM sodium pyruvate and 10 mM HEPES was dispensed into 1536-well plates and cells were cultured at 37 degrees Celsius overnight. Next day 23 nL of compounds or DMSO were delivered to each well using a pin tool, and 1uL of EC10 level of NKH 477, or EC100 level of IBMX, a PDE inhibitor, in the present of NKH 477, or assay medium was added. And then the plates were incubated at 37 degrees Celsius for 3 hours. 1 uL of CCF4-dye mixture was added to each well. After incubated at room temperature for 2 hours the plates were measured on an EnVision plate reader at Excitation 405nm, Emission1=460nm and Emission 2=530nm. The %Activity was determined from the ratio of 460nm/530nm. Keywords: NIH Roadmap, MLSCN, MLSMR, qHTS, NCGC, CRE, beta-lactamase reporter-gene assay.

Compound | Potency | activation [%]
Cn1c(C(=O)NCCCN2CCCC2=O)cc2c(=O)n(C)c3ccccc3c21 | 25.1 µM (active) | 
Cc1cc(Nc2ccc3ccccc3c2)n2ncnc2n1 |  | 8.92
Fc1ccc(CSc2ncnc3c2oc2ccccc23)cc1 | 10 µM (active) | 
O=c1[nH]c(SCc2ccccc2Cl)nc2c1cnn2-c1ccccc1 | 3.98 µM (active) | 
CSc1nc2ccc(Nc3nc(N4CCOCC4)nc(N4CCOCC4)n3)cc2s1 | 12.6 µM (active) | 
